Results reported in PubChem BioAssay.
Values without a mark were called inactive. No rule for the calls is given here.

Target: L-lactate dehydrogenase (Plasmodium falciparum (isolate CDC / Honduras)) (UniProt Q27743)
Assay: PfLDH activity inhibition – cell lysate, 3D7 strain, counter-screen for P. falciparum growth inhibition project (AID 2304);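 also: 0% = vehicle and 100% = reference inhibitor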
Settings: P. falciparum 3D7 crude extract, LDH APAD/NBT absorbance; at 2 µM; active compounds read high

L-lactate dehydrogenase (Plasmodium falciparum (isolate CDC / Honduras)), sequence (Q27743 whole entry, looked up): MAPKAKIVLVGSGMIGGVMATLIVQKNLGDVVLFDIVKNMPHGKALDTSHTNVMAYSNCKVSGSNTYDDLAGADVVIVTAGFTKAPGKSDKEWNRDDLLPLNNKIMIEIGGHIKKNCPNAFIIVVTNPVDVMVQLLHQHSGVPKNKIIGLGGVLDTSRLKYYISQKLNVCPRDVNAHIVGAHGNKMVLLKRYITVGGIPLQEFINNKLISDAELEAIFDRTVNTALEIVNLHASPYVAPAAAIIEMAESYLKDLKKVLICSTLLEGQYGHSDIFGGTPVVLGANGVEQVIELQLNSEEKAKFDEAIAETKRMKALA

Row | SMILES | inhibition [%]
1 | O=C(Nc1ccc(Cl)cc1)Nc1cccc(-c2cccc(-c3nc4ccc(F)cc4[nH]3)c2)c1 | -2
2 | c1cncc(CCNCc2cccc(-c3csc(-c4nc5ccccc5[nH]4)c3)c2)c1 | -1
3 | COC(=O)c1cccc(NC(=O)NC2CCN(c3ccnc(NCc4ccc(F)cc4)n3)CC2)c1 | 5
4 | Cc1cc(=O)c(-c2ccc(Oc3cccc(OC(F)(F)F)c3)cc2)c(C)[nH]1 | -5
5 | COc1ccc(-c2csc(NC(=O)CCC(=O)O)n2)cc1OC | 5
6 | COc1nc2c(CCN3CC[C@H](NCc4cc(C#N)c5c(c4)CCO5)[C@H](O)C3)ccnc2cc1F | -9
7 | O=C(/C=C/c1ccc(Cl)c(Cl)c1)NCCCCCN1CCC(CCNC(=O)/C=C/c2ccccc2F)CC1 | -2
8 | COc1ccc(NC(=O)Nc2ccc(-c3ccncc3)c(C(F)(F)F)c2)cc1N1CCN(C)CC1 | 2
9 | CCOC(=O)c1cccc(N/C(N)=N/c2nc(C)cc(NCCc3ccccc3)n2)c1 | -6
10 | CC(C)OC(=O)c1ccc(NC(=O)N[C@@H](Cc2ccc(O)cc2)C(=O)NC2C[C@H]3CC[C@@H](C2)N3Cc2ccccc2)cc1 (stereo not given in full) | -5
11 | O=C(Nc1ccc(F)cc1)c1ccc(C(=O)NC2CCN(CC3CCCCC3)CC2)cc1 | -7
12 | CC(C)C[C@H](NC(=O)c1cc2ccccc2s1)C(=O)N[C@H]1CCN(Cc2ccc(OC[C@@H]3CCCN3C)c(Cl)c2)C1 | -4
13 | CC(C)Cn1c2ccccc2c2nc3nc(N)nc(N)c3nc21 | -3
14 | O=C(/C=C/c1ccc(Cl)c(Cl)c1)NCCCCCN1CCC(NC(=O)c2ccc(F)cc2F)CC1 | -3
15 | CN1CCCN(Cc2cccc(-c3cccc(NC(=O)c4cccc(Cl)c4)c3)c2)CC1 | -4
16 | Cc1cc(C(=O)NCc2ccc(-c3c(C)noc3C)cc2)n(-c2ccc(Cl)cc2)n1 | 3
17 | CC(=O)NCCNCc1cccc(C(=O)NCc2cccc(C(F)(F)F)c2)c1 | 1
18 | CC(=NN=C(N)N)c1ccc2ccc3ccccc3c2c1 | -7
19 | CCCNC(=O)Nc1cc2cc(-c3cccc(CN4CCCCC4)c3)ccc2n2c(C)nnc12 | 0
20 | CC(CCc1ccccc1)NCC(O)c1ccc2c3c(cccc13)C(=O)N2C (stereo not given) | -2

Row | SMILES | inhibition [%]
21 | Cc1cc2c(cc1C(F)(F)F)N(C(=O)Nc1cc(C(=O)NCCN(C)C)cc(C(F)(F)F)c1)CC2 | -7
22 | CN1CCN(c2ccnc3ccc(NC(=O)Cc4ccc5ccccc5c4)cc23)CC1 | -2
23 | N#Cc1ccc(CN2CCC(NC(=O)c3ccc(-c4nnc(-c5cccc6ccccc56)o4)cc3)CC2)cc1 | -2
24 | COc1cc(Cc2cnc(N)nc2N)cc(OCCCCCC(=O)O)c1OC | -4
25 | COc1ccc(CNCc2cccc(-c3cccc(-c4nc5ccc(F)cc5[nH]4)c3)c2)cc1 | 5
26 | CC(=O)Nc1cccc(CN(Cc2ccc(-c3ccc(CNCc4cccnc4)cn3)cc2)C(=O)Cc2cccnc2)c1 | -10
27 | COc1ccc(NC(=O)Nc2cccc(-c3ccc(-c4nc5c(C)cccc5[nH]4)s3)c2)cc1 | 8
28 | Cc1ccc(C2CCN(CCCCNC(=O)c3ccc(NC(=O)c4ccc(Cl)cc4)cc3)CC2)c(C)c1 | -1
29 | COC(=O)c1cccc(NC(=O)NC2CCN(c3ccnc(Nc4ccc(F)cc4)n3)C2)c1 (stereo not given) | 3
30 | Cc1nc2ccc3ccc(CN(C)c4ccc(C(=O)N[C@@H](CCC(=O)O)C(=O)O)cc4)cc3c2c(=O)[nH]1 | 1
31 | COc1ccc2nccc([C@@H](O)CN3CCC(NCc4cc5sccc5nc4C(F)(F)F)CC3)c2c1 | 4
32 | O=C(Nc1ccc(S(=O)(=O)N2CCOCC2)cc1)c1cc(-c2cc(Cl)ccc2O)n[nH]1 | -3
33 | COc1ccc(S(=O)(=O)N2CCOCC2)cc1NC(=O)c1cc2ccccc2o1 | -2
34 | CC1(C)N=C(N)N=C(N)N1OCCc1ccccc1 | 2
35 | CCOC(=O)NC1=NC(C)(C)N(OCCCOc2cc(Cl)c(Cl)cc2Cl)C(NC(=O)OCC)=N1 | 5
36 | N#Cc1ccc2[nH]cc(-c3cn4cc(SC5CCCC5)ccc4n3)c2c1 | 3
37 | COc1ccc(C2CC(=O)C3=C(C2)NC(C)=C(C(=O)OC2CCCC2)C3c2cccc(O)c2)cc1 (stereo not given) | -2
38 | O=C(C=Cc1ccc(Cl)c(Cl)c1)NCCCCCN1CCCC(CCCNC(=O)[C@@H]2C[C@H]2c2ccccc2)C1 (stereo not given in full) | -1
39 | O=C(/C=C/c1ccc(Cl)c(Cl)c1)NCCCCCN1CCC(NC(=O)Nc2ccc(F)c(Cl)c2)CC1 | 5
40 | COc1cc(NC(=O)Nc2ccc([N+](=O)[O-])cc2OC)c(OC)cc1Cl | 3
